Assay results taken from publication PMC7862700, “An all-to-all approach to the identification of sequence-specific readers for epigenetic DNA modifications on cytosine”.

Legend:
Assay in all cases: DAPPL (digital affinity profiling via proximity ligation, sequencing); 10 mM Tris-HCl pH 7.5, 50 mM NaCl, 1 mM DTT, 4% glycerol, room temperature, 30 min; GST-TFs on glutathione beads, 16-mer random dsDNA library, 0.1% formaldehyde crosslink after washing; high values mean tight binding
Details in all cases: protein: recombinant; tags: N-terminal GST; dsDNA, one strand shown
[1] = target: T1, FEV (Homo sapiens, UniProt Q99581 1-238)
T1 sequence: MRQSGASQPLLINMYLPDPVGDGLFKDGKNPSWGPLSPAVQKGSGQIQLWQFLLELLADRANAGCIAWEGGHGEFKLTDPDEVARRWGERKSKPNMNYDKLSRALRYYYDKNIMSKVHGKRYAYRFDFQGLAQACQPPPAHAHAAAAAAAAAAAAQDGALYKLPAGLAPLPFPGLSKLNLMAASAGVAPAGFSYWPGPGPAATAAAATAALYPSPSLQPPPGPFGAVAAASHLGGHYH
Outline: (§1)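 Yeast served to express human transcription factors as GST fusions, which were then captured on glutathione beads and labelled with DNA barcodes. Pooled with a tag-only sample, they were incubated with 200 nmole of a 16-mer random double-stranded DNA library for 30 min at room temperature in Tris/NaCl/DTT/glycerol buffer, washed, crosslinked with 0.1% formaldehyde, ligated by proximity, amplified by PCR and sequenced. Dividing each hexamer's read frequency for a factor by its frequency for the tag-only sample gives the binding signal.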

[2] = target: ETV5 (Homo sapiens, UniProt P41161 1-510)
Outline: as §1

[3] = target: T2, SPIC (Homo sapiens, UniProt Q8N5J4 1-248)
T2 sequence: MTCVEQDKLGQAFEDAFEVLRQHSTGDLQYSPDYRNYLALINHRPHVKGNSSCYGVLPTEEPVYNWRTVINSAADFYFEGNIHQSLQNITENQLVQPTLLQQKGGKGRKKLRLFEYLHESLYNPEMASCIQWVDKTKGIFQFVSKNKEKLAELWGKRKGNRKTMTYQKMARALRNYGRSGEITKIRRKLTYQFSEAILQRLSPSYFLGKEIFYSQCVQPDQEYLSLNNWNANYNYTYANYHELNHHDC
Outline: as §1

[4] = target: ELF4 (Homo sapiens, UniProt Q99607 1-663)
Outline: as §1

[5] = target: T3, ELK4 (Homo sapiens, UniProt P28324-2 1-405)
T3 sequence: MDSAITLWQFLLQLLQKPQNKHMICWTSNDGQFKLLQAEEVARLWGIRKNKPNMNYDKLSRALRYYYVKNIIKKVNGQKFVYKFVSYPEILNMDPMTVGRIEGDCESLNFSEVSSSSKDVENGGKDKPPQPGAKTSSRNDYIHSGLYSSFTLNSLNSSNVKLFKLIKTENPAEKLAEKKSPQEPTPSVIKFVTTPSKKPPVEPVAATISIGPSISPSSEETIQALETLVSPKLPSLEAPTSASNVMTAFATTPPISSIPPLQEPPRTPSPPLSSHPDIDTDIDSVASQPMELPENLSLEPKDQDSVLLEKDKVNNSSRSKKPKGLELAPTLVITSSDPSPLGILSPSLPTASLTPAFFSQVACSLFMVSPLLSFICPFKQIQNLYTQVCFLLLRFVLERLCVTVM
Outline: as §1

[6] = target: T4, ETV2 (Homo sapiens, UniProt O00321 1-342)
T4 sequence: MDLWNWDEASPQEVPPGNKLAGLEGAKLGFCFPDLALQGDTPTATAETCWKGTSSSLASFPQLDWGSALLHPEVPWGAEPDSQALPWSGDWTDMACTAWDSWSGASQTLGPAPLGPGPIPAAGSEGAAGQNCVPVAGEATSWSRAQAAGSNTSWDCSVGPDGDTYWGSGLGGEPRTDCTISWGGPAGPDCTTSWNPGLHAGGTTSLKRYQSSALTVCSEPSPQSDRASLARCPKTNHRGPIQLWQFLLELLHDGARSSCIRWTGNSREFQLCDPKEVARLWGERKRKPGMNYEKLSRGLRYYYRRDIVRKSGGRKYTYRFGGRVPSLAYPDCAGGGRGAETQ
Outline: as §1

[7] = target: T5, ELF3 (Homo sapiens, UniProt P78545 1-371)
T5 sequence: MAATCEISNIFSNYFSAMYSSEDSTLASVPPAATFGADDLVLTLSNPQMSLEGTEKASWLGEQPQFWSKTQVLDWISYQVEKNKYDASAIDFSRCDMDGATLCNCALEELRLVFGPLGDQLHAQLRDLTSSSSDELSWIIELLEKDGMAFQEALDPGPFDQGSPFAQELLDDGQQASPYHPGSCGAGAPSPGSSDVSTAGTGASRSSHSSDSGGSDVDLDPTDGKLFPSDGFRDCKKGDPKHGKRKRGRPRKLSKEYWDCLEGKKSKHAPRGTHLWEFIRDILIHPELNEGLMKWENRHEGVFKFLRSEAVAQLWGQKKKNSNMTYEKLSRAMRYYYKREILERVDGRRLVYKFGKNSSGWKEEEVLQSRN
Outline: as §1

[8] = target: ETV1 (Homo sapiens, UniProt P50549 1-477)
Outline: as §1

[9] = target: T6, ERF (Homo sapiens, UniProt P50548 1-548)
T6 sequence: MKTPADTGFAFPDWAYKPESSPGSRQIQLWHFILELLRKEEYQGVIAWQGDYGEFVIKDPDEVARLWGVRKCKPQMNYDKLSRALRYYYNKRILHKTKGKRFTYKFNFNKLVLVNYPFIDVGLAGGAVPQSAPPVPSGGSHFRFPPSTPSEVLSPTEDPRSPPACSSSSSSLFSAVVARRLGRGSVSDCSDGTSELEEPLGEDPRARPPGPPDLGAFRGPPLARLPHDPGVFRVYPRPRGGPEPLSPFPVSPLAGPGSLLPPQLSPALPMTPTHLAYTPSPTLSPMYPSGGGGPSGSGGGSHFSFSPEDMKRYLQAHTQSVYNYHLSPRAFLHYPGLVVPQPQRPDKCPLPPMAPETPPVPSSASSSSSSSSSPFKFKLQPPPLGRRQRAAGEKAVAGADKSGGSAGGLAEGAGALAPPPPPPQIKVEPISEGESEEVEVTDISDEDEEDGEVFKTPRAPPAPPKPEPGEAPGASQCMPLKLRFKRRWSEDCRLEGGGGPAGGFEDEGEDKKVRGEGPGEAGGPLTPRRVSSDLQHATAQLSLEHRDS
Outline: as §1

[10] = target: T7, ETV3L (Homo sapiens, UniProt Q6ZN32 1-361)
T7 sequence: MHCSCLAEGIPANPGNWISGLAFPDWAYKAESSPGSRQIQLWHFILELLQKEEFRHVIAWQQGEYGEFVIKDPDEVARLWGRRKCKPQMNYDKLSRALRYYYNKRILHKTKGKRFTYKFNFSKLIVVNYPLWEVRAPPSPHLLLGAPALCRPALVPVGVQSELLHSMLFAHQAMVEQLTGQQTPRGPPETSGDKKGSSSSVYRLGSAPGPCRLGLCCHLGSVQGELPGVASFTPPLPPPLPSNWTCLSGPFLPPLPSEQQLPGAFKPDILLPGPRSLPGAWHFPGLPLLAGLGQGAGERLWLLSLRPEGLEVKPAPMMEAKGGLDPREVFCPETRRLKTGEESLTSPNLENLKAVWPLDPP
Outline: as §1

[11] = target: T8, ETS2 (Homo sapiens, UniProt P15036 1-469)
T8 sequence: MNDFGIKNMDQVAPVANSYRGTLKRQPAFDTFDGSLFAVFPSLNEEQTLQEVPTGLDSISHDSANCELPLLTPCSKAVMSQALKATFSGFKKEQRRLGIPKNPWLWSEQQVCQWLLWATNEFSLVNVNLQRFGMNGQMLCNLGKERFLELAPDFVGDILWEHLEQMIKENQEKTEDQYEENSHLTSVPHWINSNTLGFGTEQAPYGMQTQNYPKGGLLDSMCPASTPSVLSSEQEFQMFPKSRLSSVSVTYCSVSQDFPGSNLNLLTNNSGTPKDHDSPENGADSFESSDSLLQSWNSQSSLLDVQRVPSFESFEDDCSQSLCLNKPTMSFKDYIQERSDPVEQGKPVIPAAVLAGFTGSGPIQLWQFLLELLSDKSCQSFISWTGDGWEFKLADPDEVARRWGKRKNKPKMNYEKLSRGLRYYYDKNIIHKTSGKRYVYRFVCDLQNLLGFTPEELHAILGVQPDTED
Outline: as §1

[12] = target: T9, SPDEF (Homo sapiens, UniProt O95238 1-335)
T9 sequence: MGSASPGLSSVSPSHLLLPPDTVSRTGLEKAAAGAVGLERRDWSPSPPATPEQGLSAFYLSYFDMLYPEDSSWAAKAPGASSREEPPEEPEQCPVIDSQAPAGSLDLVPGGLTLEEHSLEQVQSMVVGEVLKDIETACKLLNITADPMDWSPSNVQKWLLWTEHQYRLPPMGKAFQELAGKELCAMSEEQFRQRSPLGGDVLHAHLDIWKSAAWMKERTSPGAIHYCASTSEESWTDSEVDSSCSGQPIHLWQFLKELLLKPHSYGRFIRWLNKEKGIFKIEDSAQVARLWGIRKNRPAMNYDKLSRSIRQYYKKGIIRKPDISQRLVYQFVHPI
Outline: as §1

[13] = target: T10, ELF5 (Homo sapiens, UniProt Q9UKW6-2 1-255)
T10 sequence: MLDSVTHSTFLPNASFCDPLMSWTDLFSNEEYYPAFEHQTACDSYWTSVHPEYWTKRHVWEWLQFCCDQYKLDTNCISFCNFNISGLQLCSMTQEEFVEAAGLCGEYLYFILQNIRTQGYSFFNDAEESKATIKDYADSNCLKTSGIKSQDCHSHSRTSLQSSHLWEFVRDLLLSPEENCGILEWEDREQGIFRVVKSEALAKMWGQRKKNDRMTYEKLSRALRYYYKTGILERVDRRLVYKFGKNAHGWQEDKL
Outline: as §1

[14] = target: T11, ETV3 (Homo sapiens, UniProt P41162-2 1-143)
T11 sequence: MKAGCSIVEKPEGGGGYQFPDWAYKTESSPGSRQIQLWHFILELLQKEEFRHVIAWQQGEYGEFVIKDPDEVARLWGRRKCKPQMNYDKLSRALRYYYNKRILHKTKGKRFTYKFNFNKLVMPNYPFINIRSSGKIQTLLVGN
Outline: as §1

[15] = target: ETV6 (Homo sapiens, UniProt P41212 1-452)
Outline: as §1

ELF4, sequence (Q99607 whole entry): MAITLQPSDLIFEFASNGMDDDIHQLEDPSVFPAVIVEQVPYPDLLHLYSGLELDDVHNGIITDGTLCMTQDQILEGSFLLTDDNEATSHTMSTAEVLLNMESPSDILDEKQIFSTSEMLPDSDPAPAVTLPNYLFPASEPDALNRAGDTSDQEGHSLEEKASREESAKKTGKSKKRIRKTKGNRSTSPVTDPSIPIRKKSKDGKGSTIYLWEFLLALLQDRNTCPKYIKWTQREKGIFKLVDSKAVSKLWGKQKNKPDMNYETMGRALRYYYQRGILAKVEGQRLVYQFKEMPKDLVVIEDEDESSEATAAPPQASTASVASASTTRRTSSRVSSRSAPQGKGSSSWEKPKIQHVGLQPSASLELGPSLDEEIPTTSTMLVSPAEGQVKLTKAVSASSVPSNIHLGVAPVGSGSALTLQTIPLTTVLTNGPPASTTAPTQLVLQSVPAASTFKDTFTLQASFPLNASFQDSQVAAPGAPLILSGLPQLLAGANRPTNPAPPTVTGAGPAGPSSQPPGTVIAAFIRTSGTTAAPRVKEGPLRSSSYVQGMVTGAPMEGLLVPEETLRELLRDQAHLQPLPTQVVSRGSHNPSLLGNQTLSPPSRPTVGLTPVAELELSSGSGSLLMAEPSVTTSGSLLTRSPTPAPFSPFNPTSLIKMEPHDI
ETV5, sequence (P41161 whole entry): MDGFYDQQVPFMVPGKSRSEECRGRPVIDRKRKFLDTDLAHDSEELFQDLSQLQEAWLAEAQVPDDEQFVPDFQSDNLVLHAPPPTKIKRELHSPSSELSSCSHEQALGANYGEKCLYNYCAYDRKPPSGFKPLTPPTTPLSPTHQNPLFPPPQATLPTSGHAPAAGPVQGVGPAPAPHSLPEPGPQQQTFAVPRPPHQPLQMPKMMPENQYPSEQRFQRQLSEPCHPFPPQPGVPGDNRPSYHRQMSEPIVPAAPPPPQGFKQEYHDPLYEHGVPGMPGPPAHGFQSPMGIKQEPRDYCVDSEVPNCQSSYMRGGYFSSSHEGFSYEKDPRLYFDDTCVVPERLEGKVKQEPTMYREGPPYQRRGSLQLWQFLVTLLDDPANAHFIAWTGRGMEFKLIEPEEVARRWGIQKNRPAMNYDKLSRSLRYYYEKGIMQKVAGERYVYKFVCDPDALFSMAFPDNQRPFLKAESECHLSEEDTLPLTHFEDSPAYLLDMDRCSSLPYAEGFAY
ETV1, sequence (P50549 whole entry): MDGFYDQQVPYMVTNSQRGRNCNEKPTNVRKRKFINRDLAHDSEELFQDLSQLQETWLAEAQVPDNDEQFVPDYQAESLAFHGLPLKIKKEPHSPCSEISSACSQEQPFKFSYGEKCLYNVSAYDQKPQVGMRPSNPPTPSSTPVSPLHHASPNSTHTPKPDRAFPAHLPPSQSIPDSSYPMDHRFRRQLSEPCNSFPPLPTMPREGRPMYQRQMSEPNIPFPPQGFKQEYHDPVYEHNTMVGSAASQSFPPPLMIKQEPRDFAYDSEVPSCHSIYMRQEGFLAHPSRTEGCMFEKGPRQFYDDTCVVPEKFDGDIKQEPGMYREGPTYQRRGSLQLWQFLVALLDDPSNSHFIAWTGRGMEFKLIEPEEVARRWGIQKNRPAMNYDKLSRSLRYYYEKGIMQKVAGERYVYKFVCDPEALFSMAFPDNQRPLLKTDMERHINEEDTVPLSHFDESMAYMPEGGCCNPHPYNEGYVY
ETV6, sequence (P41212 whole entry): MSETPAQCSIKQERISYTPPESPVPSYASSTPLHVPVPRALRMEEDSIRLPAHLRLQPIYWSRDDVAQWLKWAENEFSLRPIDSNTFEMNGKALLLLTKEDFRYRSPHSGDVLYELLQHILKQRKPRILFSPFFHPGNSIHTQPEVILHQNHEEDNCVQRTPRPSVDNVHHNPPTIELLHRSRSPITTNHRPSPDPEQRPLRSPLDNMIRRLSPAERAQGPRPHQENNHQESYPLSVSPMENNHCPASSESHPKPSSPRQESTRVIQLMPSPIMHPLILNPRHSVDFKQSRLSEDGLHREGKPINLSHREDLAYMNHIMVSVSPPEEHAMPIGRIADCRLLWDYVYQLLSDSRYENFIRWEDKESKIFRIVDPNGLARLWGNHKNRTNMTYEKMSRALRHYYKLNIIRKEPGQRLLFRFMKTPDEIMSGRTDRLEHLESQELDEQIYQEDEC

Sequence | binding signal [1] | binding signal [2] | binding signal [3] | binding signal [4] | binding signal [5] | binding signal [6] | binding signal [7] | binding signal [8] | binding signal [9] | binding signal [10] | binding signal [11] | binding signal [12] | binding signal [13] | binding signal [14] | binding signal [15]
TCGCCG | 1.26 fold enrichment (6-mer frequency, TF over GST control) | 1.03 fold enrichment (6-mer frequency, TF over GST control) | 1.09 fold enrichment (6-mer frequency, TF over GST control) | 1.21 fold enrichment (6-mer frequency, TF over GST control) | 1.3 fold enrichment (6-mer frequency, TF over GST control) | 1.2 fold enrichment (6-mer frequency, TF over GST control) | 1.21 fold enrichment (6-mer frequency, TF over GST control) | 1.37 fold enrichment (6-mer frequency, TF over GST control) | 1.38 fold enrichment (6-mer frequency, TF over GST control) | 1.25 fold enrichment (6-mer frequency, TF over GST control) | 1.26 fold enrichment (6-mer frequency, TF over GST control) | 1.01 fold enrichment (6-mer frequency, TF over GST control) | 1.15 fold enrichment (6-mer frequency, TF over GST control) | 1.2 fold enrichment (6-mer frequency, TF over GST control) | 1.13 fold enrichment (6-mer frequency, TF over GST control)
GCCCCC | 1.13 fold enrichment (6-mer frequency, TF over GST control) | 1.06 fold enrichment (6-mer frequency, TF over GST control) | 1.26 fold enrichment (6-mer frequency, TF over GST control) | 1.11 fold enrichment (6-mer frequency, TF over GST control) | 1.18 fold enrichment (6-mer frequency, TF over GST control) | 1.23 fold enrichment (6-mer frequency, TF over GST control) | 1.2 fold enrichment (6-mer frequency, TF over GST control) | 1.1 fold enrichment (6-mer frequency, TF over GST control) | 1.24 fold enrichment (6-mer frequency, TF over GST control) | 1.16 fold enrichment (6-mer frequency, TF over GST control) | 1.03 fold enrichment (6-mer frequency, TF over GST control) |  | 1.04 fold enrichment (6-mer frequency, TF over GST control) | 1.21 fold enrichment (6-mer frequency, TF over GST control) | 1.05 fold enrichment (6-mer frequency, TF over GST control)
